This note sets out measurements from PubChem BioAssay.

A short description of assay [1]: binders of probe aFSTL3 on microarray, primary screen, stem cell growth factor project, biochemical, small-molecule microarray, fluorescence 635/667 (AID 1064).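 Also: measures binding of the biotinylated anti-FSTL3 antibody to printed compounds.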 The note with it: higher = more signal.
Assay [2] is described as follows: binders from COS7 lysate, DM2A8 probe, primary screen, torsin A project, cell lysate, small-molecule microarray, fluorescence 635/667 (AID 1065). The note with it: higher = more signal, COS7 lysate expressing mutant human TOR1A.
The nature of assay [3]: binders of probe aFGF2 on microarray, primary screen, stem cell growth factor project, biochemical, small-molecule microarray, fluorescence 635/667 (AID 1067).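 Also: measures binding of biotinylated aFGF2 protein to printed compounds on slides; z-score merges feature fluorescence and signal-to-noise across triplicate slides.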 The settings on record: higher = more signal.
Assay [4] in a line: binders of probe aFGF10 on microarray, primary screen, stem cell growth factor project, biochemical, small-molecule microarray, fluorescence 635/667 (AID 1071).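 Also: score merges 667 nm spot intensity and signal to noise from triplicate slides.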 The settings on record: higher = more signal.
For assay [5], the target named is Neurogenic locus notch homolog protein 2 (Homo sapiens) (UniProt Q04721). Kind of assay: Notch2 binders on small-molecule microarrays, primary screen, biochemical, small-molecule microarray, 635 nm fluorescence, stem cell growth factors (AID 1073). The note with it: Notch2 binding, higher = more signal.
In assay [6] the target is Pro-neuregulin-1, membrane-bound isoform (Homo sapiens) (UniProt Q02297). In words: NRG1 binders on small-molecule microarrays, primary screen, psychiatric disease protein project, biochemical, small-molecule microarray, fluorescence 635/667 (AID 1075).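 Also: score combines 667 nm spot fluorescence with signal to noise.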 The settings on record: NRG1 binding, 635 nm fluorescence, higher = more signal.
Assay [7] has as its system Neuregulin-1 EGF-like domain. Kind of assay: binders of neuregulin-1 EGF-like domain, primary screen, biochemical, small-molecule microarray, 635 nm fluorescence (AID 1081).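 Also: binding of the protein to compounds printed on small-molecule microarray slides.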 The note with it: small-molecule microarray binding, higher = more signal.
The nature of assay [8]: FRG1 promoter luciferase signal modulators, primary screen, FRG1 inhibition for FSHD, cell-based, C2C12 myotubes, firefly/Renilla luciferase, luminescence (AID 1084). The settings on record: higher = more signal, called active from +8 up or from −8 down.
Assay [9] can be described thus: binders of probe aFST on microarray, primary screen, stem cell growth factor project, biochemical, small-molecule microarray, fluorescence 635/667 (AID 1086).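 Also: score merges 667 nm fluorescence with signal-to-noise of each printed compound spot.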 The note with it: higher = more signal.
Assay [10] is described as follows: binders of probe aHhip on microarray, primary screen, stem cell growth factor project, biochemical, small-molecule microarray, fluorescence 635/667 (AID 1087).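 Also: score merges spot fluorescence at 667nm with spot signal to noise ratio.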 The settings on record: higher = more signal.
The subject of assay [11] is PRMT1 (protein arginine N-methyltransferase 1). In words: PRMT1 binders on small-molecule microarrays, primary screen, biochemical, small-molecule microarray, 635 nm fluorescence (AID 1088).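 Also: binding of Prmt1 protein to compounds spotted on small-molecule microarray slides.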 The note with it: small-molecule microarray binding, higher = more signal.
Assay [12] is described as follows: yeast growth modulation, basal conditions, primary screen, YJM789 clinical isolate, OD600, 24 h (AID 1089).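 Also: growth of clinical yeast isolate S. cerevisiae YJM 789 seeded 1000 cells per well; test concentration not given here.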 The settings on record: S. cerevisiae YJM789 growth, higher = more signal, called active from +8 up or from −8 down.
Assay [13] can be described thus: fission yeast growth modulation, primary screen, strain 972, OD600, 24 h, no modulator (AID 1090).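 Also: basal condition with compound alone and no growth modifier present; test concentration not given here.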 The settings on record: S. pombe 972 growth, higher = more signal, called active from +8 up or from −8 down.
A short description of assay [14]: S. cerevisiae growth modulation with rapamycin, primary screen, strain BY4716, OD600, 96 h (AID 1091). Also: test concentration not given here. The settings on record: higher = more signal, called active from +8 up or from −8 down.
The target of assay [15] is Torsin-1A-interacting protein 2 (Homo sapiens) (UniProt Q8NFQ8). In words: LULL1 binders on small-molecule microarray, primary screen, cell lysate, human LULL1 lysate, 635/667 nm fluorescence (AID 1092).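 Also: score merges per-feature 667 nm fluorescence with signal-to-noise.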 The note with it: hLULL1 lysate binding, 635 nm fluorescence, higher = more signal.
Assay [16] can be described thus: E. coli growth modulation, two-sided OD650, primary screen, E. coli filamentation project, strain DRC41, 24 h (AID 1093).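 Also: MC1000 strain lacking acrAB efflux and sulA so SOS filamentation is blocked; test concentration not given here.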 The settings on record: OD650, 24 h, higher = more signal, called active from +8 up or from −8 down.
A short description of assay [17]: small-molecule microarray binders of probe aLefty2, primary screen, biochemical, biotinylated probe, 635/667 nm fluorescence (AID 1094).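 Also: score merges spot fluorescence near 667 nm with spot signal-to-noise ratio.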 The note with it: higher = more signal.
The test system of assay [18] is Noggin (protein binding on small-molecule microarray). Kind of assay: Noggin binders on small-molecule microarray, primary screen, biochemical, 635/667 nm fluorescence (AID 1095).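 Also: score merges 667 nm feature fluorescence with signal to noise over triplicate slides.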 The note with it: 635 nm fluorescence, higher = more signal.
Assay [19] concerns the target Neurogenic locus notch homolog protein 3 (Homo sapiens) (UniProt Q9UM47). In words: NOTCH3 binders on small-molecule microarray, primary screen, biochemical, 635/667 nm fluorescence (AID 1096). The note with it: NOTCH3 binding, 635 nm fluorescence, higher = more signal.
A short description of assay [20]: small-molecule microarray binders of probe aEGFR, primary screen, biochemical, biotinylated probe, 635/667 nm fluorescence (AID 1097).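 Also: probe is a biotinylated anti-EGFR antibody binding compounds printed on slides; score combines fluorescence near 667 nm and signal to noise of each spot.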 The note with it: higher = more signal.

Activity calls are given as the source filed them.

Chain of Neurogenic locus notch homolog protein 3 (Homo sapiens) (Q9UM47 whole entry, looked up): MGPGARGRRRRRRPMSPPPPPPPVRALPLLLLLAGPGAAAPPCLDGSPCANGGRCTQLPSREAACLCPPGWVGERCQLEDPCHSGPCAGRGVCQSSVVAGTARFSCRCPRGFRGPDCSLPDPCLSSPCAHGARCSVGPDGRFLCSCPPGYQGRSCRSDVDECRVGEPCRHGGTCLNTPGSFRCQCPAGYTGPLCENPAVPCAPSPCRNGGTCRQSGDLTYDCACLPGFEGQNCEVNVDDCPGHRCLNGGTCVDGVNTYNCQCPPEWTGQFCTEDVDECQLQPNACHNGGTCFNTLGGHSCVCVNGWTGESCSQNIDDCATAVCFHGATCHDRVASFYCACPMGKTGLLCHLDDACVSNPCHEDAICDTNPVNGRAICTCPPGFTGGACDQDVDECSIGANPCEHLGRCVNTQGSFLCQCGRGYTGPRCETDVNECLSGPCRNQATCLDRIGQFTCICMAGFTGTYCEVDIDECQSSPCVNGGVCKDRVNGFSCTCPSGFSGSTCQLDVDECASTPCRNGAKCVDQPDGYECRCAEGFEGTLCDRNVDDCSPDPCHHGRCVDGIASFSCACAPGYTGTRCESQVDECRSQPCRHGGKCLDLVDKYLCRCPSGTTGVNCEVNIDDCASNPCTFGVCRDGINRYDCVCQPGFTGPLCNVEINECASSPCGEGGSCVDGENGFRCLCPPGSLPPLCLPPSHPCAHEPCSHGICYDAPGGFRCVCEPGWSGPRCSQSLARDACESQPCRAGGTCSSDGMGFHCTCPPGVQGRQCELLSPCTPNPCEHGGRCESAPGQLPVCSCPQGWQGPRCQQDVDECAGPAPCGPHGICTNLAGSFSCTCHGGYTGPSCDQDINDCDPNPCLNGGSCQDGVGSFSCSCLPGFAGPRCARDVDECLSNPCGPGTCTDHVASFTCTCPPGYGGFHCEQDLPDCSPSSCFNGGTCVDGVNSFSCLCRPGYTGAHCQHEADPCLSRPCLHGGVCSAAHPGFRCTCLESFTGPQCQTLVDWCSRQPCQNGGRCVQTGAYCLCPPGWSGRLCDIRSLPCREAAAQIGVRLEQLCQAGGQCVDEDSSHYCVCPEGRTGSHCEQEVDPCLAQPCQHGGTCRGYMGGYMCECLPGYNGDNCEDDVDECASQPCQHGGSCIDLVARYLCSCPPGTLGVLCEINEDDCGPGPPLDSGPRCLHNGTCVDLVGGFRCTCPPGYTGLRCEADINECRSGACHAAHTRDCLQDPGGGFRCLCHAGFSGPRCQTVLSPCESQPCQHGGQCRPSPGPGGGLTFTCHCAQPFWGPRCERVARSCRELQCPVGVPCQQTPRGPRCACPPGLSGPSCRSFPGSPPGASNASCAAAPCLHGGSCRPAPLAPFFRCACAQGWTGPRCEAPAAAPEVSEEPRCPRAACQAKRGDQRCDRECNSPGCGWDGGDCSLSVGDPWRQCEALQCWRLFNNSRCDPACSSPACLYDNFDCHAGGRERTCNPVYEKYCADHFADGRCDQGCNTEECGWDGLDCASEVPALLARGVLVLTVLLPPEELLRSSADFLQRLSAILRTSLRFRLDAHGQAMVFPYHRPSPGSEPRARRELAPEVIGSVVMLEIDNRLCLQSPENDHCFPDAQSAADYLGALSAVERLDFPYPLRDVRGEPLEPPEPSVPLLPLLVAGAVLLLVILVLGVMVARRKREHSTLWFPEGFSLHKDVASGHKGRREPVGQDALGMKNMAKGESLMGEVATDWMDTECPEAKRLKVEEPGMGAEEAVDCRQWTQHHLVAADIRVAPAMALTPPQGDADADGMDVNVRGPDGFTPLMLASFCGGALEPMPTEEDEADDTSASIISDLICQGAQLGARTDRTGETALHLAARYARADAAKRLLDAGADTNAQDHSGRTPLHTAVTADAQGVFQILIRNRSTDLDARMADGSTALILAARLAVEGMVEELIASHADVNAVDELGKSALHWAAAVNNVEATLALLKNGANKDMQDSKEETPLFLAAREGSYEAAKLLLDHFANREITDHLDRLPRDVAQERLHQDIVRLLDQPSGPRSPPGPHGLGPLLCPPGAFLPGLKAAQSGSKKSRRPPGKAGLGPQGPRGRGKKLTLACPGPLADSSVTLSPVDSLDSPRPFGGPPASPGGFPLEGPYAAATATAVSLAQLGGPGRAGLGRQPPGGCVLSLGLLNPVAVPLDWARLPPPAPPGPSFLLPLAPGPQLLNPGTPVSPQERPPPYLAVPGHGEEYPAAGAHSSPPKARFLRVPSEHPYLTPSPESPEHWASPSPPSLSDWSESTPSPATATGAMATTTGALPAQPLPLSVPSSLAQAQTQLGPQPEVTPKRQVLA
Chain of Neurogenic locus notch homolog protein 2 (Homo sapiens) (Q04721 whole entry, looked up, canonical isoform): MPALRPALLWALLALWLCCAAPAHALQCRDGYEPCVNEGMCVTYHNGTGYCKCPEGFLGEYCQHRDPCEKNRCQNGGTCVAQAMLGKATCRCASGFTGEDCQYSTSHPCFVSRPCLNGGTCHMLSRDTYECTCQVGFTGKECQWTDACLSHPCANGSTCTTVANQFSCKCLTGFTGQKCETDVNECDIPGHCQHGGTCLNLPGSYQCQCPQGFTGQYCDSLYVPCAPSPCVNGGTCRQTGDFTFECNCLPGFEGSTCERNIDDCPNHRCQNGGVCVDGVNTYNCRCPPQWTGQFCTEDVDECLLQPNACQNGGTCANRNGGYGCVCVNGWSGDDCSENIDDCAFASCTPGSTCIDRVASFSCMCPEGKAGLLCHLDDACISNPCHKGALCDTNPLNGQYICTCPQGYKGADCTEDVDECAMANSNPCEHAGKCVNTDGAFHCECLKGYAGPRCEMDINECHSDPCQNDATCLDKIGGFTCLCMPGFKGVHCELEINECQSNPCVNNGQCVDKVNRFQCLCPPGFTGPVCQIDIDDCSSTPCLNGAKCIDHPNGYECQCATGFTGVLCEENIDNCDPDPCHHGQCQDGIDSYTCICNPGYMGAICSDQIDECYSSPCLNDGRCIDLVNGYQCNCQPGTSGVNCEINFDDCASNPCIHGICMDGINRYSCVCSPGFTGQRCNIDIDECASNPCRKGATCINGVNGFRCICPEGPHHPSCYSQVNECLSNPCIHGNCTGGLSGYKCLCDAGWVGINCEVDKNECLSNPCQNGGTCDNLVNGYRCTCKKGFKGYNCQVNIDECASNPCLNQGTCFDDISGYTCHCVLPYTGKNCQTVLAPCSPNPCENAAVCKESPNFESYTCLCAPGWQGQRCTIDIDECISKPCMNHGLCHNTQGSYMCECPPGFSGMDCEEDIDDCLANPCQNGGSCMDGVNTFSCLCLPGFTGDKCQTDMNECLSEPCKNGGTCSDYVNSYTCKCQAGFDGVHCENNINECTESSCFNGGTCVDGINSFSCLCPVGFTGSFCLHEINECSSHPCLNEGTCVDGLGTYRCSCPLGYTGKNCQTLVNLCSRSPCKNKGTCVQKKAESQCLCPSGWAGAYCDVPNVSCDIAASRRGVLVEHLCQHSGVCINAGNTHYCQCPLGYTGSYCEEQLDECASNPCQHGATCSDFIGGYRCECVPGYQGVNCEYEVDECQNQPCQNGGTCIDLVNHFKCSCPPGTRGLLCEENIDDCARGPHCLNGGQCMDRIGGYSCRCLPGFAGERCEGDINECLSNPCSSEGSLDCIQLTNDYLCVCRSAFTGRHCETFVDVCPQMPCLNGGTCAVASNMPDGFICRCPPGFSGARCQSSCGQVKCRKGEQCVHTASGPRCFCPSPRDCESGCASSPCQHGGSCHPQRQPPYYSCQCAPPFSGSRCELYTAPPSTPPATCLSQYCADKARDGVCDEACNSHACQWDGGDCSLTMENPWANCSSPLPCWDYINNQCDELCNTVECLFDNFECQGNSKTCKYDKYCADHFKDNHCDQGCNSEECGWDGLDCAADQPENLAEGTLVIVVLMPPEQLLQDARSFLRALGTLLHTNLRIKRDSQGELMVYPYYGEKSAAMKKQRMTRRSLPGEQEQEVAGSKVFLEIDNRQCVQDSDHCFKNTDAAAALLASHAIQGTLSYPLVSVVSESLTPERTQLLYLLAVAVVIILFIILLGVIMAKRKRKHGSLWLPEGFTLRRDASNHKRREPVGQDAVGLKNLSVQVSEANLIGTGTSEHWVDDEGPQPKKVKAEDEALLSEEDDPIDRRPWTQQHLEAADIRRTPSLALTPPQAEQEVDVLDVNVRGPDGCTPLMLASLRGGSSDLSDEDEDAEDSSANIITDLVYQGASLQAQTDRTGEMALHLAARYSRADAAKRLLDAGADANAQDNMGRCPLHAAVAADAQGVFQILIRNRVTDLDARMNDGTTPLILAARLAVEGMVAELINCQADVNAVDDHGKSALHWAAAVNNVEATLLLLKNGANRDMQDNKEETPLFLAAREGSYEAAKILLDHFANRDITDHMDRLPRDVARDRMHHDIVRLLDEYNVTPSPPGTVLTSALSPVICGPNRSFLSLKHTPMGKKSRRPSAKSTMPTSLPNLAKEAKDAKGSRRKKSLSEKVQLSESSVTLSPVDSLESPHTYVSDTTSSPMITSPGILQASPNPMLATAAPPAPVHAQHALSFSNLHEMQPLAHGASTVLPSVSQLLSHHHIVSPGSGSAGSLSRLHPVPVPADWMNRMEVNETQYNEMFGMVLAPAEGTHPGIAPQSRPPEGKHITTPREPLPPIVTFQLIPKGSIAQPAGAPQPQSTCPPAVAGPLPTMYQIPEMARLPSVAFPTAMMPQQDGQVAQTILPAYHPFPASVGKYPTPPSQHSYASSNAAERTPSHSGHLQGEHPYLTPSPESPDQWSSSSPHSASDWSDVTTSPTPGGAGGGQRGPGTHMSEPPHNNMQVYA

Consider `CC(CCN1CCCc2nc(C)c(C)cc21)=NOC[C@@H](O)COCc1ccco1`, for which the composite z-score in assay [1] is 2.02; in [2] it was 3.09; in [3], 0.529; in [4], 0.0131; in [5], 0.164; in [6], -0.0146. The composite z-score came out at 0.919 in [7]; 2.79 in assay [9]; 3.19 in assay [10]; 1.53 in assay [11]; 0.0346 in assay [15]; 1.27 in [17]. The composite z-score in assay [18] is 2.32; in assay [19], 1.07; in assay [20], 1.15. Moreover, the z-score in [8] was 1.05 (inactive); in [12], -1.86 (inactive); in assay [13], 0.544 (inactive); in [14], -0.831 (inactive); in assay [16] it was 0.798 (inactive).
Regarding `C=CC[C@@H]1C=CC(ON=C(C)C)[C@@H](CO)O1` (stereo not given in full), the composite z-score is 0.0856 in assay [1]; -0.809 in assay [2]; -0.196 in assay [3]; -0.246 in assay [4]; -0.561 in assay [5]; -0.34 in assay [6]. For the same compound, the composite z-score in assay [7] is -0.0889; in [9], -0.238; in assay [10] it was 0.107; in [11] it was -0.316; in assay [15], -0.632; in [17] it was -0.103. In addition, the composite z-score in [18] was -0.117; in assay [19], -1.08; in [20], -0.215. In addition, the z-score in [8] is 1.35 (inactive); in assay [12], 1.03 (inactive); in assay [13], 0.446 (inactive); in assay [14], 1.16 (inactive); in assay [16] it was 0.452 (inactive).
Regarding `C[C@@H](c1ccccc1)N1C(=O)[C@H]2[C@H]3[C@H](O)[C@H](O)CC(=NOCc4ccccc4)[C@@H]3CC[C@H]2C1=O`, the composite z-score was 1.67 in [1]; -0.0647 in assay [2]; -0.0203 in assay [3]; 0.0018 in assay [4]; -0.578 in assay [5]; -0.258 in assay [6]. The composite z-score was -0.521 in assay [7]; 0.401 in [9]; -0.0672 in [10]; -0.246 in assay [11]; 0.379 in assay [15]; 0.408 in [17]. Also, the composite z-score in assay [18] was -0.29; in assay [19], -0.551; in [20], -0.203. Moreover, the z-score in assay [8] was 0.717 (inactive); in assay [12], 0.855 (inactive); in assay [13], -0.293 (inactive); in assay [14] it was 0.512 (inactive); in assay [16] it was -0.125 (inactive).
`CC(C)[C@@H](OCc1ccccc1)[C@H](C)C=NO[C@@H](C)c1cn([C@H](CO)Cc2ccccc2)nn1`: the composite z-score was -0.474 in assay [1]; 0.384 in assay [2]; 0.491 in assay [3]; 0.175 in assay [4]; 0.301 in [5]; -0.236 in assay [6]. The composite z-score is -0.419 in [7]; 0.155 in assay [9]; -0.175 in assay [10]; 0.195 in assay [11]; 0.559 in assay [15]; -0.186 in assay [17]. The composite z-score in assay [18] is 0.803; in [19] it was 0.543; in assay [20], -0.128. In addition, the z-score in assay [8] was 0.193 (inactive); in assay [12], -2.32 (inactive); in assay [13], -3.21 (inactive); in assay [14], -1.14 (inactive); in [16], 0.96 (inactive).
`CCOC(=O)CCN1C(=O)[C@H]2[C@H]3[C@H](O)[C@H](O)CC(=NNC(=O)OCc4ccc(OC)cc4)[C@H]3CC[C@H]2C1=O`: the composite z-score is -0.41 in assay [1]; 0.339 in [2]; -0.116 in assay [3]; 0.155 in assay [4]; 0.68 in assay [5]; 0.0204 in assay [6]. The composite z-score in assay [7] is 0.0944; in [9], 0.245; in assay [10], -0.329; in [11], 0.271; in [15] it was 0.282; in assay [17] it was 0.0108. The values for the composite z-score in assay [18], in assay [19] and in assay [20] were 0.335, 0.316 and 0.0289, respectively. Besides, the z-score in assay [8] is -0.971 (inactive); in assay [12] it was 0.0811 (inactive); in [13] it was -0.257 (inactive); in assay [14], -0.577 (inactive); in [16] it was -0.31 (inactive).
